Experiments:
CHO = experiment: % viability of CHO cells (MTT); higher = less toxic; settings: 48 h
Procedure, shortened: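 CHO cells were plated at 10^6 cells/well in 200 µL and allowed to attach overnight. Fresh medium with compound at 2 or 20 µM then replaced the old medium for 48 h. Percent viability, relative to untreated cells, came from a colorimetric tetrazolium (MTT) readout.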

HepG2-A16-CD81 = experiment: % inhibition of HepG2 viability (CellTiter-Glo); higher = more toxic; settings: 5 µM
[1] = test system: Plasmodium falciparum NF54 stage IV/V gametocytes; experiment: % inhibition of gametocyte viability (PrestoBlue); higher = more inhibition; settings: 48 h
Procedure, shortened: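 In a single run, percent inhibition of gametocyte viability was calculated relative to vehicle and kill controls. The wells held 100 µL of Stage IV/V NF54 gametocytes at 2% gametocytaemia and 5% haematocrit, with compound at 1 or 5 µM. Plates stood at 37 °C in hypoxic conditions for 48 h. After that, 10 µL PrestoBlue was added for 2 h, and 70 µL of supernatant was transferred for fluorescence reading at 612 nm.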

[2] = test system: Plasmodium falciparum NF54 asexual blood stage; experiment: % inhibition of asexual blood stage proliferation (pLDH); higher = more inhibition; settings: 72 h
Procedure, shortened: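 Percent inhibition of asexual proliferation, normalised to controls, was determined in a screen repeated on two separate occasions. Plasmodium falciparum NF54 ring-stage cultures (1% haematocrit, 2% parasitaemia) received compound at 2 or 20 µM and were incubated for 72 h at 37 °C under 4% CO2, 3% O2 and 93% N2. A colorimetric parasite lactate dehydrogenase readout at 620 nm gave survival.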

[3] = test system: Plasmodium falciparum NF54 stage IV/V gametocytes; experiment: % inhibition of gametocyte viability (ATP bioluminescence); higher = more inhibition; settings: 24 h
Procedure, shortened: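 Enriched stage IV/V NF54 gametocytes were exposed to compound at 1 or 5 µM for 24 h at 37 °C in 96-well plates. Percent inhibition of gametocyte viability was derived from a bioluminescent ATP readout, normalised to controls within a single run.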

[4] = test system: Plasmodium falciparum NF54 stage IV/V gametocytes; experiment: % inhibition of gametocyte viability (luciferase reporter); higher = more inhibition; settings: 48 h
Procedure, shortened: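 Luminescence from 30 µL lysate combined with 30 µL Promega luciferin substrate was recorded on a GloMax-Multi+ reader using 10 s integration. The lysate came from stage IV/V NF54-Pfs16-GFP-Luc gametocytes (2% gametocytaemia, 2% haematocrit) held with compound at 1 or 5 µM for 48 h at 37 °C under stationary, hypoxic conditions. Percent inhibition was normalised against controls run once.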

[5] = test system: Plasmodium berghei ANKA liver stage in HepG2-A16-CD81; experiment: % inhibition of liver stage parasite viability (luciferase); higher = more inhibition; settings: 5 µM; 48 h
Description: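 Single-concentration screen of the MMV Pandemic Response Box. P. falciparum NF54 asexual blood stages: pLDH assay, 72 h at 37 °C, 2 and 20 µM, n=2. Stage IV/V gametocytes (NF54): luciferase reporter (NF54-Pfs16-GFP-Luc, 48 h), ATP bioluminescence (24 h) and PrestoBlue (48 h) at 1 and 5 µM, n=1. P. berghei liver stage (luciferase in HepG2-A16-CD81, 48 h post infection) at 5 µM, n=4. All normalised to DMSO and kill controls as % inhibition.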
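Throughout, for % inhibition of HepG2 viability (CellTiter-Glo): HepG2-A16-CD81 hepatoma cells plated as in the liver-stage assay but without sporozoites, with DMSO wells as negative and 25 µM puromycin as positive control.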

SMILES | % viability of CHO cells (CHO; 2 µM) [%] | % viability of CHO cells (CHO; 20 µM) [%] | % inhibition of HepG2 viability (HepG2-A16-CD81) [%] | % inhibition of gametocyte viability ([1]; 1 µM) [%] | % inhibition of gametocyte viability ([1]; 5 µM) [%] | % inhibition of asexual blood stage proliferation ([2]; 2 µM) [%] | % inhibition of asexual blood stage proliferation ([2]; 20 µM) [%] | % inhibition of gametocyte viability ([3]; 1 µM) [%] | % inhibition of gametocyte viability ([3]; 5 µM) [%] | % inhibition of gametocyte viability ([4]; 1 µM) [%] | % inhibition of gametocyte viability ([4]; 5 µM) [%] | % inhibition of liver stage parasite viability [5] [%]
O=C1NC(=O)C(Br)=C1Br | 118 | 103 | 5.44 | 13.6 | < 0 | 42.2 | 102 | 0.158 | < 0 | < 0 | 11.4 | –
Cc1c[nH]c(=O)nc1NCc1ccccc1 | 36.1 | 22.7 | -0.05 | 6.6 | 11.5 | 22.3 | 60.5 | < 0 | < 0 | < 0 | 4.07 | –
CCN(CC)S(=O)(=O)c1ccc(Cl)c(C(=O)Nc2sc3c(c2C#N)CCCC3)c1 | 100 | 109 | 20.9 | < 0 | < 0 | 0.194 | 18.9 | < 0 | < 0 | < 0 | 9.16 | –
CC(Oc1ccc(Cl)cc1Cl)C(=O)NCc1ccc2c(c1)OCO2 (centres undefined) | – | – | – | < 0 | 35.3 | -4.14 | -3.59 | < 0 | < 0 | < 0 | < 0 | 7.01
CCc1nc(N)nc(N)c1C#CCc1ccccc1 | 105 | 92.5 | 5.43 | 1.8 | < 0 | 66 | 97.2 | < 0 | < 0 | 5.41 | < 0 | –
NC(=O)[C@@H]1CC[C@@H]2CN1C(=O)N2OS(=O)(=O)O | 82.9 | 117 | 4.71 | < 0 | < 0 | 30.8 | 16.5 | 1.17 | < 0 | < 0 | 1.87 | –

From the supplement of paper PMC7801607
